Measured values from PubChem BioAssay (NCI).
The panel holds about 83,000 compounds, 20% with a hit somewhere; the sample as a whole holds those more often.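 For each line, cells grew in 96-well plates with the test compound present at a single concentration for 48 hours.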 Unmarked numbers belong to inactive results. Activity calls are given as the source filed them. How the source made its calls: active means growth percent below 10; inactive means the rest.

How the values were obtained:
Test in all cases: NCI-60 one-dose screen, 48 h (100 = growth as untreated, 0 = no growth, -100 = all killed)
Conditions in all cases: 10 µM unless noted
[1] = system: SK-MEL-2 melanoma
[2] = system: EKVX NSCLC
[3] = system: UO-31 renal
[4] = system: TK-10 renal
[5] = system: ACHN renal
[6] = system: CAKI-1 renal
[7] = system: A498 renal
[8] = system: CCRF-CEM leukemia
[9] = system: MOLT-4 leukemia
[10] = system: SR leukemia
[11] = system: RPMI-8226 leukemia
[12] = system: OVCAR-8 ovarian
[13] = system: OVCAR-5 ovarian
[14] = system: OVCAR-4 ovarian
[15] = system: SK-OV-3 ovarian
[16] = system: IGROV1 ovarian
[17] = system: OVCAR-3 ovarian
[18] = system: HS 578T breast
[19] = system: NCI/ADR-RES ovarian

Row | Structure (SMILES) | growth [1] | growth [2] | growth [3] | growth [4] | growth [5] | growth [6] | growth [7] | growth [8] | growth [9] | growth [10] | growth [11] | growth [12] | growth [13] | growth [14] | growth [15] | growth [16] | growth [17] | growth [18] | growth [19]
1 | Cc1cc(=O)oc2cc(OCCOc3ccc(/C=C/C(=O)Nc4ccccc4N)cc3)ccc12 | 59.1% | 38.8% | 7.73% (active) | 43.3% | 37.1% | 30.7% | 14.4% | 6.51% (active) | 4.54% (active) | 26.1% | 1.06% (active) | 38.5% | 39.2% | 41.2% | 11.1% | 38.7% | 20.3% | 40.6% | 16.4%
2 | CCC(C)(C)c1ccc(OCCCCCCN2CCN(c3ccncc3)CC2)cc1 | 71.6% | 6.51% (active) | 28.2% | 65.2% | 48.3% | 17.5% | 66.1% | -23.4% (active) | -23.5% (active) | -27.5% (active) | -44.5% (active) | 54% | 65.7% | 47.7% | 38.5% | 49.8% | 38% | -7.9% (active) | 19%
3 | CCC(C)(C)c1ccc(OCCCCN2CCN(c3ccncc3)CC2)cc1 | 63.2% | 28% | 40.2% | 70.8% | 68.9% | 43.5% | 88.9% | 2.23% (active) | 1.66% (active) | -24.2% (active) | -31.3% (active) | 67% | 69.2% | 56% | 32.3% | 55.5% | 51.1% | 20.2% | 59.7%
4 | CN(C)c1ccnc(CNCCSC2(c3ccccc3)c3ccccc3C=Cc3ccccc32)c1 | -46.6% (active) | -24.3% (active) | 13.5% | 0.124% (active) | 12.8% | 3.63% (active) | -38.8% (active) | -2.57% (active) | 7.41% (active) | -52.6% (active) | -48% (active) | -45.1% (active) | 1.39% (active) | 16.8% | 6.47% (active) | 11.1% | -58.6% (active) | -34% (active) | -61.6% (active)
5 | COc1ccc(-c2ccnc(SCc3cc4cc(Cl)ccc4[nH]c3=O)n2)cc1 | 99% | 57.1% | 79.1% | 19.5% | 55% | 26.2% | 41.6% | 79.1% | 93.6% | 92.5% | 73.8% | 34.1% | 135% | 10.1% | -2.33% (active) | 95.8% | 58.2% | -5.84% (active) | 44.8%
6 | CCCCSc1nc(NCCc2c[nH]c3ccccc23)c(C#N)c(-c2ccc(OC)cc2)n1 | 76.6% | 40.1% | 59.3% | 102% | 66.6% | 53.6% | 103% | 27.8% | 26.3% | 5.98% (active) | 30.7% | 79.2% | 87% | 67.2% | 83.7% | 102% | 83.6% | 47% | 51.7%
7 | O=C(COc1ccc(NC(=O)Nc2ccc(Cl)cc2)cc1)N/N=C/c1ccccc1 | -84.3% (active) | -58.5% (active) | -14% (active) | -77.9% (active) | -77.4% (active) | -89.6% (active) | -94.3% (active) | -13.7% (active) | 9.72% (active) | 6.18% (active) | -23.5% (active) | -49% (active) | -9.58% (active) | -51.9% (active) | -60.2% (active) | -57.3% (active) | -76.9% (active) | -36.9% (active) | -10.9% (active)
8 | CCN(CC)c1ccnc(CNCCSC(c2ccccc2)(c2ccccc2)c2ccc(OC)cc2)c1 | -35.8% (active) | -8.82% (active) | 8.36% (active) | 1.59% (active) | 12.2% | 0.0931% (active) | -84.5% (active) | -3.59% (active) | 12.9% | -49.4% (active) | -55.9% (active) | -78.6% (active) | -11.9% (active) | 14.1% | -8.81% (active) | -2.91% (active) | -43% (active) | -33.2% (active) | -64.5% (active)
